Out of some 220,000 compounds screened, about 5,700 (2.6%) were called active. Entries that show only a call come without a potency. Another 18% or so got no clear call; they are omitted. This is one part of a sample in which actives are shown more often than they occur. Calls follow the shape of the dose curve; as a rule, active = well fitted inhibition curve with a large enough effect; inconclusive = small, poorly fitted or top-dose-only effect; inactive = no such curve, though single readings can be large or run the other way.
Potency is read from the fitted curve at half-maximal effect.

The target of the assay is Lysine-specific demethylase 5B (Homo sapiens) (UniProt Q9UGL1). The experiment in a line: Primary screen for KDM5B Histone Demethylases FDH-coupled qHTS. Also: nearly all actives have a fitted effect of over 70% in size. The settings on record: FDH-coupled NADH fluorescence (FDH is formaldehyde dehydrogenase); series mostly up to 57.7 µM. In outline: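 KDM5BΔAP (200 nM final) in 50 mM HEPES pH 7.5, 0.01% Tween-20 was preincubated 10 min at RT with compound over a concentration range. Substrate mix (H3K4me3 12.5 µM, α-KG 25 µM, Fe²⁺, ascorbate, NAD⁺, FDH) was added, and NADH fluorescence change over 30 min gave dose-response curves.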
Lysine-specific demethylase 5B (Homo sapiens), sequence (Q9UGL1 whole entry, looked up): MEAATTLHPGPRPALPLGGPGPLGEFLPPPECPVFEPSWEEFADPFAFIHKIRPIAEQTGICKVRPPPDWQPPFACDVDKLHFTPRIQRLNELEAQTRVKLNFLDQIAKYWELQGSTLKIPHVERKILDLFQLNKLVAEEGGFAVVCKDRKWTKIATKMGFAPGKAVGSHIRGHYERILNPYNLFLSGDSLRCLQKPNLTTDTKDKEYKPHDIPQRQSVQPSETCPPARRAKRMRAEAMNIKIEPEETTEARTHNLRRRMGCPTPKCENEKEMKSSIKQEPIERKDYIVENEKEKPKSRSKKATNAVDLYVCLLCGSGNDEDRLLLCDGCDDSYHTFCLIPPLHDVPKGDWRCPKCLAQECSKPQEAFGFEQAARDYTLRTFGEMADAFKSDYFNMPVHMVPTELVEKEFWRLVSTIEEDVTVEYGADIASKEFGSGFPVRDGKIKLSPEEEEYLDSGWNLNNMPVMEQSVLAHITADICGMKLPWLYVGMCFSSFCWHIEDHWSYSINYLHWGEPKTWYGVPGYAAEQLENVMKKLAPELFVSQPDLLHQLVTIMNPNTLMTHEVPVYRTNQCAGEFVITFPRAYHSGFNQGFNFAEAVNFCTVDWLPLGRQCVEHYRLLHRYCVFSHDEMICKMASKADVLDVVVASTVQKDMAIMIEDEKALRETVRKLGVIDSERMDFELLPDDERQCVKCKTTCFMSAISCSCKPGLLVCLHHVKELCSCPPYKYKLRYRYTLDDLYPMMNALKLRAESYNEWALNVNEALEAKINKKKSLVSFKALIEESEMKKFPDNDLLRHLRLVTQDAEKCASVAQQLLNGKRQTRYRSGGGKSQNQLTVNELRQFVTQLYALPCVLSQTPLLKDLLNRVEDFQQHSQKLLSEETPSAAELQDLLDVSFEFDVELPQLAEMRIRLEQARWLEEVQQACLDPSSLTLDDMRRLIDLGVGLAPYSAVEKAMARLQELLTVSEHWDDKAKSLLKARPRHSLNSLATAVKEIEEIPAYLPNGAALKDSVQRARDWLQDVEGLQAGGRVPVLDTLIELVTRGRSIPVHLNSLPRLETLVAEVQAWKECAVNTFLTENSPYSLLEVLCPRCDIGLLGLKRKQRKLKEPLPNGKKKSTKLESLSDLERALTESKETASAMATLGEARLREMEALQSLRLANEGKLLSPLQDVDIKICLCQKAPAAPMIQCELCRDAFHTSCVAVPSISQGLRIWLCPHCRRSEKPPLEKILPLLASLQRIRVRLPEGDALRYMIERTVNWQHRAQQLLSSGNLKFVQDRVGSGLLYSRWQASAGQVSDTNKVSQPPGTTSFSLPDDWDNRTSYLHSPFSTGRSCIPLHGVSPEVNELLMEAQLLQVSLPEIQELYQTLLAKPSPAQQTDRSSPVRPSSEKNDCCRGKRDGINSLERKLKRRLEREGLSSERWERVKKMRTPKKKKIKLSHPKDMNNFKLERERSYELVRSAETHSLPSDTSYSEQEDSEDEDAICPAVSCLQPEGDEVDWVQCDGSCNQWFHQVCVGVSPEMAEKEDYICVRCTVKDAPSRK
For orientation: qHTS replaces the single test concentration by a dilution series.
Regarding `COc1ccccc1N1CCN(C(=O)C2CCCN(C(=O)c3ccccc3)CCC(=O)NCC2)CC1` (stereo unspecified), the Potency result is “inactive”.

Take `COc1nc2nc(CC3CC3)n(C)c2cc1-c1ccc(CO)cc1`: the Potency was 35.5 µM (active).

Consider `COc1ccc(-c2[nH]nc3ncc(-c4ccccc4)nc23)c(C)c1`, for which the Potency result was “inactive”.

As to `O=[S+]([O-])(Nc1ccccc1)c1ccc2c(c1)OCCN(Cc1cccs1)C2`, the Potency result is “inactive”.

With `O=C(N[C@H]1CCOC[C@H]1C1CCOCC1)c1cccc2nccnc12`, the Potency result is “inactive”.

On to `O=C(O)c1cc(Br)c(Cl)[nH]1`, for which the Potency result is “inactive”.

Take `CCCn1nc(C(=O)OCc2nc(N)nc(Nc3ccccc3C)n2)c2ccccc2c1=O`: the Potency entry is “inactive”.

In the case of `Cc1cc(C)cc(-c2nnc(SCC(=O)N3CCCC(C)C3)o2)c1` (stereo unspecified), the Potency result was “inactive”.

For the molecule `Cc1ncsc1C(=O)NCc1ccc(N2CCCCCC2)nc1`, the Potency result is “inactive”.

On to `COc1cc2c(C(=O)N(C)c3cc(Cl)ccc3OC)cn(C)c(=O)c2cc1OC`, for which the Potency result is “inactive”.

`CCCNC(=O)N1CC(Oc2ccc(-c3nc(C)no3)cc2)C1`: the Potency entry is “inactive”.

`O=C(COc1ccccc1)N1CC2(C1)CN(Cc1ccc(Cl)cc1)C(=O)O2`: the Potency result was “inactive”.

As to `COc1ccc(OC2CCN(C(C)=O)CC2)c(C(=O)NCCc2ccccc2OC)c1`, the Potency is 25.1 µM (active).

Regarding `COc1ccccc1C(=O)N1CCC2(C1)C(=NC1CCCC1)NC(=O)N2c1cccnc1` (stereo unspecified), the Potency result is “inactive”.

In the case of `O=c1oc2ccc(F)cc2cc1S(=O)(=O)N1CCCCCC1`, the Potency entry is “inactive”.

For the molecule `C=CCn1c(COc2cc(C)c(Cl)c(C)c2)n[nH]c1=S`, the Potency entry is “inactive”.

On to `Cc1ccccc1-c1ccc(C(=O)NCCCn2ccnc2C(C)C)cn1`, for which the Potency result is “inactive”.

As to `CC1CCN(c2ccc(NC(=O)Cn3c(-c4cscn4)nc4ccccc43)cc2)CC1`, the Potency entry is “inactive”.

For the molecule `Cc1cn2nc(C(=O)Nc3cccc(F)c3)cc2c(N(C)Cc2ccccc2)n1`, the Potency result is “inactive”.

Regarding `Nc1cc(OCC(F)(F)F)cc(OCC(F)(F)C(F)F)c1`, the Potency entry was “inactive”.

Take `Cc1nc(-c2cn(C3CCCN(C(=O)c4sccc4C)C3)nn2)no1` (stereo unspecified): the Potency result is “inactive”.

For `COc1ccc(-c2csc3c2NC(=O)CC3c2ccc(OCC(N)=O)c(OC)c2)cc1` (stereo unspecified), the Potency result is “inactive”.

Take `COC(=O)CN(CC(=O)NC(N)=O)Cc1ccccc1`: the Potency result was “inactive”.

Take `O=C(OCc1nc2ccccc2o1)c1cc(F)cc(F)c1`: the Potency result was “inactive”.

For the molecule `COCCNc1nc2c(c(=O)n(C)c(=O)n2C)n1CCc1ccccc1`, the Potency result was “inactive”.

For the molecule `O=C1Cc2c(-c3ccc(F)cc3F)n[nH]c2CN1Cc1ccccc1F`, the Potency entry was “inactive”.

As to `O=C(Nc1ccc(F)cc1)C1=C(N2CCCC2)c2ccccc2S1(=O)=O`, the Potency result was “inactive”.

Take `CN(C)C(=O)c1cc(-c2cccc(C(F)(F)F)c2)c2nncn2n1`: the Potency is 100 µM (active).

`O=C(COc1ccc2c(=O)c(-c3ccccc3)coc2c1)N1CCN(c2ccccn2)CC1`: the Potency result was “inactive”.

On to `O=C(Nc1ccccc1)O[C@@H]1CO[C@H]2[C@@H]1OC[C@@H]2NS(=O)(=O)c1cccc2cccnc12`, for which the Potency result is “inactive”.

Regarding `Cc1nc(C)c(C(=O)C2=C(O)C(=O)N(CCN3CCOCC3)C2c2ccc(C(C)(C)C)cc2)s1` (stereo unspecified), the Potency entry was “inactive”.

As to `Cc1ccc(NC(=O)c2ccc(F)cc2Cl)nc1`, the Potency result was “inactive”.

For `CC1(C)C/C(=N/Nc2ccc([N+](=O)[O-])cc2[N+](=O)[O-])C(C)(C)O1`, the Potency result was “inactive”.

Regarding `CCOc1cccc(CN2CCC3(CC2)CN(C)CC3COC)c1` (stereo unspecified), the Potency is 14.1 µM (active).

Take `Cc1c(Cl)cccc1NC(=S)NCCSc1ccc(Cl)cc1`: the Potency entry is “inactive”.

Consider `c1coc(-c2ccnc3nc(C4CC4)nn23)c1`, for which the Potency is 28.2 µM (active).

As to `O=C(c1ccc2cc[nH]c2n1)N1CCOCC1`, the Potency was 126 µM (active).

`CCN(CC)c1ccc(C(=S)N(C)C)cc1`: the Potency result is “inactive”.

On to `COc1ccc(CN(C)C(=O)c2nn(C)c(=O)c3ccccc23)cc1F`, for which the Potency result was “inactive”.

Consider `CC1(C(=O)NCC2CCCO2)CCCc2cnc(Nc3ccccc3)nc21` (stereo unspecified), for which the Potency result was “inactive”.

As to `O=C(NC1CCCN(c2cc(-c3ccc(F)cc3)[nH]n2)C1)c1ccc(Br)cc1` (stereo unspecified), the Potency result is “inactive”.

Take `CC(C)(C)OC(=O)N1CCN(C(=O)c2cc(-c3ccncc3)nc3ccccc23)CC1`: the Potency result is “inactive”.

As for `NC(=O)c1cccc(C(=O)N2CCC(c3nc4ccccc4o3)CC2)c1`, the Potency result was “inactive”.

`O=C(NCc1nnc2c(-c3nc(C4CC4)no3)cccn12)c1cccnc1`: the Potency was 25.1 µM (active).

For the molecule `Cc1noc(-c2ccc(OC3CN(C(=O)c4ccco4)C3)cc2)n1`, the Potency entry is “inactive”.

For `Cc1ccc(C(=O)N2CC[C@H](CO)[C@H](NC(=O)C3CC3)C2)cn1`, the Potency result is “inactive”.

In the case of `COC(=O)c1cccc(NC(=O)N2CCC3(CCC(=O)N(Cc4ccccc4)CC3)CC2)c1`, the Potency result is “inactive”.

With `CSc1ccccc1NC(=O)c1ccc(C)c(C)c1`, the Potency entry was “inactive”.

For the molecule `COc1nccnc1NC1CCN(C(=O)CCc2c(C)noc2C)CC1`, the Potency was 31.6 µM (active).

As to `Cc1cccc(C(=O)N2CCCC(C(=O)N3CCN(c4ccccn4)CC3)CCNC(=O)CC2)c1` (stereo unspecified), the Potency is 15.8 µM (active).

In the case of `O=c1cc(-c2cccnc2)oc2c(-c3cccc(CO)c3)nccc12`, the Potency is 35.5 µM (active).

Take `O=C1COc2ccc(Nc3ccccc3F)nc2CN1Cc1ccccc1F`: the Potency was 35.5 µM (active).

As for `CC/C(=N\NC(=O)c1ccc(C(C)(C)C)cc1)c1ccccc1`, the Potency entry was “inactive”.

On to `Cc1ccc2cc(C(=O)NCc3ccc(N4CCCC4)nc3)c(C)nc2c1`, for which the Potency result is “inactive”.

Take `Cc1ccc(C)c(-c2cc3c(=O)n(CCNC(=O)Cc4ccsc4)ccn3n2)c1`: the Potency entry is “inactive”.

Consider `COc1ccc(OC)c(CCNC(=O)c2nn(C)c3c2CS(=O)(=O)c2ccccc2-3)c1`, for which the Potency result was “inactive”.

For `CCc1ccc(NC(=O)Cn2ccn3nc4c(c3c2=O)CCCC4)cc1`, the Potency was 20 µM (active).

Take `COc1cc(C(=O)N2CCC(c3ccncc3)CC2)cc(OC)c1OC`: the Potency result is “inactive”.

For `CCOc1ccc(C(=O)N2CC(=O)Nc3ccc(C)cc3C2c2ccccc2)cc1` (stereo unspecified), the Potency result was “inactive”.

For `O=C(NCC1CC1)c1ccc(F)cc1`, the Potency result was “inactive”.

Consider `O=[N+]([O-])c1cccc(-c2noc([C@@H]3C[C@@H](O)CN3Cc3cccc(OC(F)(F)F)c3)n2)c1`, for which the Potency entry was “inactive”.

As to `COc1ccc(-c2cc(C(=O)N3CCN(CC(=O)N4CCOCC4)CC3)c3ccccc3n2)cc1`, the Potency entry was “inactive”.

For the molecule `O=C(c1cc2ccccc2oc1=O)N1CCC(Cc2ccccc2)CC1`, the Potency result is “inactive”.

`Cc1cnc(C)c(N2CCN(C(=O)[C@H]3CC[C@@H](N)C3)CC2)n1`: the Potency was 22.4 µM (active).

`COc1ccccc1C(=O)N1CCCC2(C1)Nc1cccnc1NC2=NCc1ccccc1` (stereo unspecified): the Potency is 28.2 µM (active).

With `CC(C)(C)C(=O)c1cn(CCOc2ccccc2F)c2ccccc12`, the Potency entry is “inactive”.

`CCOC(=O)C(=O)Nc1ccc(C(=O)OC)cc1`: the Potency entry is “inactive”.

As to `O=C(Cc1ccccc1Cl)N1CCN(c2ncnc3nc[nH]c23)CC1`, the Potency entry was “inactive”.

On to `O=C(NCc1ccc(Cl)nc1)c1cnn2ncccc12`, for which the Potency is 31.6 µM (active).

In the case of `O=C(O)c1ccc2oc(-c3cccc(Cl)c3)nc2c1`, the Potency entry is “inactive”.

`COP(=O)(OC)c1nc(-c2cccs2)oc1NCc1ccc(C)cc1`: the Potency result was “inactive”.

For the molecule `COc1ccc(C2=NC(c3ccncc3)=Nc3ccc(Br)cc3N2)cc1`, the Potency result was “inactive”.

Take `c1cnc2nc(C3CCCCN3)[nH]c2c1` (stereo unspecified): the Potency entry is “inactive”.

For the molecule `OCCCSc1nnc(-c2c[nH]c3ccccc23)n1C1CC1`, the Potency result was “inactive”.

Consider `Cn1cc(S(=O)(=O)N2CCC(C(=O)Nc3ccc(OC(F)F)c(Cl)c3)CC2)cc1C(N)=O`, for which the Potency entry is “inactive”.

As for `COc1ccc(C(=O)N2CCc3nc(C(C)C)nc(-c4ccc(Cl)cc4)c3CC2)cc1`, the Potency entry is “inactive”.

Turning to `COc1ccc(OC)c2[nH]c(C(=O)NCC(=O)Nc3nc(C)cs3)cc12`, the Potency entry was “inactive”.

As to `CC(=O)N1CC(CO)C2(CCN(C(=O)c3ccccc3Cl)CC2)C1` (stereo unspecified), the Potency entry was “inactive”.

With `CC(=O)c1ccccc1NC(=O)CCc1ncc(-c2c(F)cccc2F)o1`, the Potency result was “inactive”.

In the case of `O=S(=O)(c1ccc(F)cc1)N1CCn2cccc2C1c1ccccc1F` (stereo unspecified), the Potency entry was “inactive”.

With `COc1cccc(/C=C2\C=C(c3ccc(C)cc3)OC2=O)c1OC(C)=O`, the Potency entry was “inactive”.

For the molecule `CCCc1noc(CSc2nc(-c3ccco3)nc3ccccc23)n1`, the Potency entry is “inactive”.

Consider `Cc1c(-c2ccc(F)cc2)[nH]c2ccc(CNC(=O)c3ccc(CO)o3)cc12`, for which the Potency was 22.4 µM (active).

Consider `CC1(C)C2CCC1(CS(=O)(=O)NCCc1c[nH]c3ccccc13)C(=O)C2` (stereo unspecified), for which the Potency entry was “inactive”.

Regarding `Oc1ccc(-c2nc3ccc(Cl)cn3c2Nc2ccc3c(c2)OCO3)cc1`, the Potency result was “inactive”.

For `CCCCN(CCCC)c1nc2ccccc2nc1C(C#N)C(=O)OC(C)C` (stereo unspecified), the Potency entry is “inactive”.

Turning to `COc1ccccc1C(=O)OCC(=O)NCCNC(=O)COC(=O)c1ccccc1OC`, the Potency entry is “inactive”.

For the molecule `Cc1ccc(C)c(-c2cc3c(=O)n(CCNC(=O)c4ccncc4)ccn3n2)c1`, the Potency result was “inactive”.

On to `CN(CCOc1ccccc1Cl)C(=O)c1cc2ccccc2oc1=O`, for which the Potency entry was “inactive”.

Regarding `O=C(Nc1ccccc1)N1CCc2nc(-c3ccccc3)nc(-c3ccc(Cl)cc3)c2C1`, the Potency entry was “inactive”.

For `CNC(=O)[C@@H]1CN(Cc2cccc(OC)c2)C[C@H]1CO`, the Potency entry is “inactive”.

With `COc1ccccc1-c1cc(C(=O)NCc2cnn(C)c2)c2c(c1)N(C)CCO2`, the Potency is 28.2 µM (active).

As to `O=C(OC1CCOC1=O)c1ccccc1SC1CCOC1=O` (stereo unspecified), the Potency result was “inactive”.

In the case of `Cn1ncc2c(C(=O)NCc3cccnc3)cc(C(C)(C)C)nc21`, the Potency was 100 µM (active).

Consider `Cc1ccc(OCc2nc(C3CCN(C(=O)CCc4nc5ccc(Cl)cc5[nH]4)CC3)no2)cc1`, for which the Potency result was “inactive”.

Consider `Nc1nc2c(s1)C(c1ccccc1)CC(=O)N2` (stereo unspecified), for which the Potency was 28.2 µM (active).

Take `CC(O)CNC(=O)c1ccc(-c2ncc3cnc(C4=CCOCC4)cn23)cc1` (stereo unspecified): the Potency was 35.5 µM (active).

As for `O=C(N[C@@H]1CN(Cc2c(F)cccc2F)C[C@H]1CO)c1ccccc1`, the Potency result is “inactive”.

On to `CCCCCCCCNS(=O)(=O)/C=C/c1cc(C)ccc1CNC(=O)OC(C)(C)C`, for which the Potency entry is “inactive”.

As for `COC(=O)COc1cccn2c(=O)c(-c3cc(C)n(-c4ccc(C)cc4C)n3)c(C)nc12`, the Potency was 28.2 µM (active).

Regarding `O=C1COc2ccc(-c3cncnc3)nc2CN1Cc1ccc(F)cc1`, the Potency entry is “inactive”.

With `Cc1cc(C)c2nc(SCC(=O)NC(=O)NC(C)(C)C)cc(C)c2c1`, the Potency entry was “inactive”.

Consider `COc1ccc(-c2ccc3nnc(CNC(=O)C(C)Oc4ccc(Cl)cc4)n3n2)cc1` (stereo unspecified), for which the Potency is 28.2 µM (active).

For `CC(c1nc(-c2cccs2)no1)N(C)Cc1ccc(F)cc1F` (stereo unspecified), the Potency result was “inactive”.

With `Cc1cc(C)c(NC(=O)CSc2nc3ccncc3[nH]2)c(C)c1`, the Potency entry was “inactive”.

As to `COc1ccc(CC(=O)NC[C@@H]2C=C(C)[C@H](Cc3nc4ccncc4[nH]3)C[C@H]2C(C)C)cc1`, the Potency result is “inactive”.
